This is a sample that favours compounds with a hit; in the whole collection about 8% have one here.
Marburg entry: Marburg virus entry inhibition | Marburg virus pseudotype entry/binding inhibition, cell-based | Potency, µM (titrated, usually from 49.2 µM), for inactives: at the top dose activity change, negative = inhibition, most hits filed as inhibitors | hit rate 6.5% among 18,000
Lassa entry: Lassa virus entry inhibition; AID 720533; Potency, µM (top dose mostly 49.2 µM), for inactives: at the highest dose activity change, negative = inhibition, hits mostly inhibitors; Lassa virus pseudotyped entry inhibition, cell-based qHTS; hit rate 4.1% among 18,000
The depositor's hits bear a star; u = inconclusive; x = no result given; ! = repeats disagree; [ ] = another dose, or the depositor's remark. Calls come from the whole dose curve; tested in HEK293 cells. % is set by controls: 0 for no effect and ±100 for the full control effect; potency is the fitted concentration of half-maximal effect.

SMILES | Marburg entry | Lassa entry
CC(C)CCC[C@@H](C)[C@H]1CC(=O)C2=C3CC[C@H]4C[C@@H](O)CC[C@]4(C)[C@H]3CC[C@@]21C | 25% | -23%
C[C@@H]1CN(Cc2ccc3c(c2)CN(Cc2nc(-c4ccccc4)cs2)CCO3)C[C@H](C)O1 | -16% | -6%
CCCCc1oc2ccc(NS(C)(=O)=O)cc2c1C(=O)c1ccc(OCCCN(CCCC)CCCC)cc1 | 6.3µM* | 13µM*
CCN1C(=O)[C@H]2[C@H]3C(=CC[C@@H]2C1=O)C1(OCCCO1)[C@@H]1O[C@H]1[C@H]3O | 68%[8.59 µM] | 8%[8.59 µM]
CN(Cc1cnc2nc(N)nc(N)c2n1)c1ccc(C(=O)NC(CCC(=O)O)C(=O)O)cc1 (centres undefined) | 0.28µM* | u
C[C@@H]1COc2cc(F)ccc2S(=O)(=O)N1 | 28% | 8%
C=C1C(=O)O[C@@H]2[C@H]3O[C@]3(C)CC/C=C(\C)CC[C@@H]12 | 4µM* | 4.5µM*
O[C@@H]1C[C@H](c2ccccc2)N(Cc2cccs2)C[C@@H]1n1cc(C2CC2)nn1 | 26% | 10%
Nc1c(S(=O)(=O)O)cc(Nc2cccc3ccccc23)c2c1C(=O)c1ccccc1C2=O | 5% | -15%
[O-][n+]1ccccc1SSc1cccc[n+]1[O-] | 6.3µM* | 4µM*
CC[C@H]1OC(=O)[C@H](C)[C@@H](O[C@H]2C[C@@](C)(OC)[C@@H](O)[C@H](C)O2)[C@H](C)[C@@H](O[C@@H]2O[C@H](C)C[C@H](N(C)C)[C@H]2O)[C@](C)(O)C[C@@H](C)[C@@H]2N[C@@H](COCCOC)O[C@@H]([C@H]2C)[C@]1(C)O | 7.1µM* | -1%
CCCCCC(=O)N1C[C@@H](O)[C@H](n2cc(C3CC3)nn2)C[C@H]1c1ccccc1 | 21% | 15%
CN1C(=O)CC(=O)N(c2ccccc2)c2cc(Cl)ccc21 | -10% | -11%
CN(CCCN1c2ccccc2CCc2ccccc21)CC(=O)c1ccc(Cl)cc1 | 7.9µM* | u
CC12C=C(C=Cc3ccc(C(F)(F)F)cc3)C(C)(C1)C(c1ccc(C(F)(F)F)cc1)CC2=O (centres undefined) | 6%[8.59 µM] | -1%[8.59 µM]
Oc1ccc(Nc2nc(-c3ccc(Cl)cc3)cs2)cc1 | u | 13µM*
COC(=O)c1cc2c(s1)-c1ccccc1OC2 | 33% | 2%
CC(C(=O)OC1CC2CCC(C1)N2C)c1ccc(Br)cc1 (centres undefined) | 28µM* | -11%
Oc1ccc2c3c1O[C@H]1[C@H](O)CC[C@@]4(O)[C@@H](C2)N(CC2CC2)CC[C@]314 | -15% | 1%
C#CCN1C(=O)C2(CC(C)=C[C@@H](C)O2)c2c(Br)cccc21 (some centres undefined) | 46%[8.59 µM] | 34%[8.59 µM]
C=C1C(=O)O[C@H]2[C@H]1CC/C(C)=C\CC[C@@]1(C)O[C@@H]21 | 14µM* | 7.9µM*
O=C(C1CCCCC1)N1C[C@@H](O)[C@@H](n2cc(C3CC3)nn2)C[C@@H]1c1ccc(Cl)cc1 | -19% | 11%
CC(C)Nc1oc(-c2ccccc2)nc1C=Cc1ccccc1 | -31%[8.59 µM] | 7%[8.59 µM]
CC(C)OC(=O)Nc1ccc2nc(-c3cscn3)[nH]c2c1 | -1% | 28µM*
O=C(OC1Cc2c(O)cc(O)cc2OC1c1cc(O)c(O)c(O)c1)c1cc(O)c(O)c(O)c1 (centres undefined) | 8.9µM* | -1%
SMILES | Marburg entry | Lassa entry
CC(C)C[C@H](NC(=O)[C@H](CC(C)C)NC(=O)[C@H](Cc1ccccc1)NC(=O)[C@@H](N)CO)C(=O)N[C@@H](CCCN=C(N)N)C(=O)N[C@@H](CC(N)=O)C(=O)O | 9% | -2%
Nc1cccc2c(N)cccc12 | 3%[107 µM] | -7%[107 µM]
C[C@@]12CC[C@H](O)C[C@@H]1CC[C@H]1[C@@H]2C[C@@H](O)[C@]2(C)[C@@H](C3=CC(=O)OC3)CC[C@]12O | 1.4µM* | 3.5µM*
C=CC[C@@H]1C=C[C@@H](Oc2ccc(OC)cc2)[C@H](CO)O1 | -15%[8.59 µM] | -7%[8.59 µM]
Oc1ccc(Cl)cc1 | -16% | -4%
CCCN1CCC(Oc2cc(Nc3nc(Nc4cccc(F)c4C(N)=O)c4cc[nH]c4n3)c(OC)cc2Cl)CC1 | 10µM* | u
Cc1ccc(CN2[C@@H](CC(C)C)COc3c(Cl)cccc3S2(=O)=O)cc1 | -26% | -8%
CC(=O)OC1CC(OC2C(O)CC(OC3C(O)CC(OC4CCC5(C)C(CCC6C5CC(O)C5(C)C(C7=CC(=O)OC7)CCC65O)C4)OC3C)OC2C)OC(C)C1OC1OC(CO)C(O)C(O)C1O (centres undefined) | 0.28µM* | 0.32µM*
CSCC[C@H](C=O)NC(=O)[C@H](CC(C)C)NC(=O)[C@H](CC(C)C)NC(C)=O | u | 18%
Oc1cccc(O)c1O | u | -8%
CC1=C2[C@H](O)[C@H]([C@@H](C)C(=O)NCCC(C)C)CC[C@@]2(C)C=CC1=O | 23%[8.59 µM] | 6%[8.59 µM]
COc1ccc(OC[C@@H]2CC3[C@@H](CC[C@@H](C)[C@H]3c3ccc(Br)cc3)C(=O)O2)cc1 (some centres undefined) | -5%[8.59 µM] | 6%[8.59 µM]
CCC=CC[C@@]1(C(=O)OC)C=C[C@@H](C)[C@H](c2ccccc2Br)N1C(=O)C(F)(F)F | -1%[8.59 µM] | 5%[8.59 µM]
CCC[C@H]1CN(c2ccccc2)C(=O)[C@H]1CC(=O)Nc1ccc(Br)cc1 | -44% | -15%
CCN1C(=NCc2ccccc2)N[C@@H](CCc2ccccc2)[C@H](C(=O)OC)[C@H]1C | -18%[8.59 µM] | -7%[8.59 µM]
CN1CCN(CCCN2c3ccccc3Sc3ccc(C(F)(F)F)cc32)CC1 | 16µM* | 22µM*
O=C1Nc2ccccc2[C@@]12O[C@H](COc1ccccc1)CC1=C2CCC1 | 10%[8.59 µM] | 12%[8.59 µM]
c1ccc(CCc2nc(-c3ccccc3)oc2NC2CCCCC2)cc1 | -13%[8.59 µM] | -13%[8.59 µM]
COc1ccc2[nH]cc(CCNc3ncncc3-c3ccccc3CN(C)C)c2c1 | u | -14%
CC(CCN1CCCCc2nc(C)c(C)cc21)=NOC[C@@H](O)[C@H]1O[C@@H]2OC(C)(C)O[C@H]2[C@@H]1O | 18%[8.59 µM] | x
COc1cc(CNC(=O)CCCC/C=C/C(C)C)ccc1O | 7% | 25µM*!
O=C(O)CN(CCOCCOCCN(CC(=O)O)CC(=O)O)CC(=O)O | 24% | -3%
C=CC[C@@H]1C=C[C@H](ON=C[C@@H](C)[C@H](OCc2ccccc2)C(C)C)[C@H](CO)O1 | -10%[8.59 µM] | x
C[C@H](O)CON1C(=O)c2ccccc2C1=O | 5% | -1%
Cc1ccc(OCC(O)C(C)NC(C)C)c2c1CCC2 (centres undefined) | 13µM* | u
SMILES | Marburg entry | Lassa entry
COC(=O)C1=C(C)N(Cc2ccccc2)C(=S)NC1CCc1ccccc1 (centres undefined) | 38%[8.59 µM] | -3%[8.59 µM]
O=S(=O)(N[C@@H](CO)Cc1ccccc1)c1ccc(Br)cc1F | 22% | 10%
c1ccc(C(NCCNC(c2ccccc2)c2ccccc2)c2ccccc2)cc1 | 7.1µM* | 13µM*
Cc1ccc(CN2CC(N3CCN(Cc4cccc(C)c4)CC3)CS2(=O)=O)cc1 (centres undefined) | 20% | 10%
CN1CCCCC1Cn1cc(C(=O)c2cc([N+](=O)[O-])ccc2I)c2ccccc21 (centres undefined) | 10µM* | u
CCCCCC(=O)N1C[C@@H](n2cc(-c3ccc(F)cc3)nn2)[C@H](O)C[C@H]1c1ccccc1 | u | -15%

Assay outcomes deposited in PubChem BioAssay by National Center for Advancing Translational Sciences (NCATS).
